Compound activity as filed in PubChem.
CYP2C9 inh = blocks human cytochrome P450 2C9. CYP2C9 Supersomes, luciferin-H conversion, luminescence. inhibition, % at 5 µM. 96,000 tested, 20% active;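 active = blocking of liver enzyme CYP2C9 beyond about 50% at 5 µM, limit read from the data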
CYP2C19 act = increases human CYP2C19 enzyme activity; activation factor at 5 µM; recombinant CYP2C19, luciferin-H EGE luminescence; stronger effect = higher value; 0 = fully inhibited enzyme, 1 = untreated enzyme; 96,000 tested, under 10 active; AID 1025;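 active = activation factor of at least 2 at 5 µM in the primary screen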;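 note: 0 = wells with 2.5 mM tranylcypromine and 1 = vehicle-only wells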
Target sequence (P33261 whole entry, looked up): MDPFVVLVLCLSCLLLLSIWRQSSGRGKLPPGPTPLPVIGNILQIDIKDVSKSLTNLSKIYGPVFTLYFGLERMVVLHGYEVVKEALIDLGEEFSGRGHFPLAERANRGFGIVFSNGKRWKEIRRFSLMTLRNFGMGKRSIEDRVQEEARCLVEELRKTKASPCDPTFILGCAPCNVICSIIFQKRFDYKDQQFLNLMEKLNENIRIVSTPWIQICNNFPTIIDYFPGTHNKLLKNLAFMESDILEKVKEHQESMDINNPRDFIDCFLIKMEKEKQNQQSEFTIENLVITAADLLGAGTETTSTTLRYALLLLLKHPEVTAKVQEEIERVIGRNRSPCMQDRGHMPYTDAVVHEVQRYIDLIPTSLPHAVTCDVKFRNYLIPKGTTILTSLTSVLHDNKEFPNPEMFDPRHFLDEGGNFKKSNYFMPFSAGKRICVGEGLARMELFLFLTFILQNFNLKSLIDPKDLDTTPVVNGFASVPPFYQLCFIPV
D1 allo mod = allosterically modulates the human D1 dopamine receptor; P21728; HEK293 D1, CRE-luciferase, dopamine EC30 potentiation; actives deviate in either direction; B-score at 10 µM; 58,000 tested, 5.9% active;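 active = luminescence count or its row- and column-corrected plate score outside the 99.7% band of the plate's sample wells, on either side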
CYP2C19 inh = human CYP2C19 inhibition; P33261; CYP2C19 Supersomes, luciferin-H EGE luminescence, 30 min; inhibition, % at 5 µM; 96,000 tested, 21% active;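 active = CYP2C19 inhibition above a set limit at 5 µM in the primary screen, cut at about 50% in these data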;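 note: plate controls were negative control wells for no effect and 2.5 mM tranylcypromine positive control for full effect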
hDAT+cocaine = human DAT dopamine uptake with cocaine, either direction; Q01959; LLC-PK1 hDAT cells, [14C]-dopamine uptake with cocaine IC80; actives deviate in either direction; B-score at 10 µM; 110,000 tested, 1.3% active; AID 449768;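 active = Z score or B-score, a plate-position-corrected score, falls beyond the plate's 99.7% confidence bounds, in either direction; inactive = both scores lie inside the 99.7% bounds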;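 note: scored against the spread of the other compound wells on the same plate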
CYP2C9 activ = increases human cytochrome P450 2C9 activity; recombinant CYP2C9, luciferin-H conversion, luminescence; stronger effect = higher value; factor 1 = untreated enzyme, 0 = blocked; activation factor at 5 µM; 96,000 tested, 1.4% active; AID 1024;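 active = activation factor of 2 or more for CYP2C9 at a 5 µM dose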;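 note: 0 = sulfaphenazole-blocked wells and 1 = vehicle-only wells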
* hit, by the source's call; · = no result given. Hits are enriched below; roughly 28% of the tested compounds scored in any of these assays.

SMILES	CYP2C9 inh	CYP2C19 act	D1 allo mod	CYP2C19 inh	hDAT+cocaine	CYP2C9 activ
CCc1cccc(C)c1NC(=S)NCc1ccc2[nH]c(C)cc2c1	·	·	·	·	-0.55	·
CC1(c2nnc(-c3cccc(Cl)c3)o2)CC(c2cccc(Cl)c2)=NO1 (stereo not drawn)	·	·	·	·	0.05	·
c1ccc(CNc2nnnn2-c2ccccc2)cc1	·	·	·	·	-0.0098	·
COc1ccccc1NC(=O)COC(=O)c1ccc(S(=O)(=O)NCc2ccco2)cc1	82*	0.9	·	7	-0.29	0.2
Cc1cc(NCCN2CCCCC2)n2c(nc3ccccc32)c1C#N	9	1	-0.27	1	-1.5	0.9
O=C(C1=C(O)/C(=C/c2ccc(O)cc2)CCC1)C(F)(F)F	·	·	·	·	-0.67	·
CC(C)NS(=O)(=O)c1ccc(OCC(=O)N(C)Cc2ccccc2)cc1	34	0.5	·	51*	-1.8	0.7
Cc1ccc(OCCCN2CCCC2)c(C)c1	2	0.8	·	16	-0.37	1
CCOC(=O)CSc1nnc(-c2nnc(SCC(=O)OCC)n2CC)n1CC	-10	1.2	·	-16	0.046	1.1
CCCn1c(N2CCN(Cc3cccc(C)c3)CC2)nc2c1c(=O)[nH]c(=O)n2C	-3	0.1	0.23	90*	-0.21	1
Cc1cc(/C=C(\C#N)C(=O)NCc2ccco2)c(C)n1C1CCCC1	22	1.2	·	-23	0.053	0.8
COc1cccc(OC)c1NC(=O)CN1CCC(NC(=O)c2cccc(F)c2)CC1	·	·	·	·	-0.37	·
Cc1cccc(OCc2nnc(SCC(=O)Nc3sc(C)c(C)c3C#N)n2C)c1	38	0.9	-0.52	12	·	0.6
N#CC1=C2SCN(Cc3ccco3)CN2C(=O)CC1c1ccc(Cl)cc1 (stereo not drawn)	70*	0.4	-0.17	61*	-0.86	0.3
CCOC(=O)c1cnc(SCC(=O)Nc2ccc3c(c2)OCCO3)nc1N	69*	0.6	0.97	38	-0.51	0.3
O=C(c1ccncc1)N(Cc1cc2ccccc2[nH]c1=O)C1CCCCC1	74*	0.1	-0.67	90*	-0.18	0.3
Cc1ccc(/C=N/N2CCN(Cc3ccc(Cl)cc3)CC2)o1	63*	0.3	·	68*	0.7	0.4
CCCNS(=O)(=O)c1ccc(CCC(=O)NCc2ccc3c(c2)OCO3)cc1	74*	0.2	-0.15	80*	-0.61	0.3
Cc1nc(N)sc1-c1nnc(SCC(=O)Nc2nccs2)n1C	34	0.7	-0.43	27	0.013	0.7
CCc1nc(SCC(=O)Nc2cc(C)on2)c2c(C)c(C)sc2n1	8	1	0.72	0	0.71	0.9
O=C(c1ccc(C(=O)N2CCCc3ccccc32)s1)N1CCCc2ccccc21	34	0.5	·	50*	2.5	0.7
COc1ccc(Cl)cc1S(=O)(=O)N1CCN(C(=O)c2ccco2)CC1	-12	0.1	·	94*	0.39	1.1
C=CCN1CC(c2nc3ccccc3n2Cc2ccccc2)CC1=O (stereo not drawn)	2	1	0.43	4	-0.44	1
COc1ccc(CN2CCC(CNC(=O)NC3CCCCC3)CC2)cc1	-1	1	0.087	4	0.54	1
CCn1cc(C(=O)NCc2cccc(F)c2)c(=O)c2cc(F)c(N3CCN(C(=O)c4ccco4)CC3)cc21	84*	0.6	·	41	0.63	0.2
SMILES	CYP2C9 inh	CYP2C19 act	D1 allo mod	CYP2C19 inh	hDAT+cocaine	CYP2C9 activ
O=C1CC(c2ccccc2)Cc2nc(N3CCc4ccccc4C3)ncc21 (stereo not drawn)	64*	0.6	·	35	0.55	0.4
Cn1c(C(=O)OC(C(=O)NCc2ccco2)c2ccncc2)cc2sccc21 (stereo not drawn)	90*	0	·	98*	0.013	0.1
COCCNC(=O)COc1ccc(C)cc1C	9	0.3	·	67*	-0.88	0.9
O=C(CN1C(=O)c2ccccc2C1=O)N1CCCCC1	-23	1.1	·	-11	-0.8	1.2
Cc1ccc(Nc2nnc(SCC(=O)Nc3ccc(S(=O)(=O)N4CCOCC4)cc3)s2)cc1	74*	1.2	·	-20	2.3	0.3
CCC(C)(C)n1nnnc1C(c1ccccc1)N1CCN(C2CCCC2)CC1 (stereo not drawn)	·	·	·	·	1.6	·
O=C(O)C(Cc1ccccc1)NS(=O)(=O)c1ccc2c(c1)OCCO2 (stereo not drawn)	-2	0.8	·	15	-2.1	1
O=C(COc1ccc(Cl)cc1)N(Cc1ccccc1)c1nc(-c2ccccc2)cs1	-14	1.2	·	-17	0.0026	1.1
COC(=O)c1cc(COc2ccc3oc(C)c(C(=O)OC(C)C)c3c2)c(C)o1	84*	0.1	·	88*	0.1	0.2
O=S(=O)(NCc1cccnc1)c1ccccc1	-5	0.8	·	16	0.29	1.1
Cc1cnn(-c2cc(Oc3ccccc3)ncn2)c1	5	0.6	0.32	36	-0.14	0.9
CCOC(=O)C1=C(C)NC(SCc2cc(=O)[nH][nH]2)=C(C#N)C1c1cccs1 (stereo not drawn)	79*	0.1	-0.1	90*	-0.38	0.2
Cc1ccc(NC(=O)CC2SC3=NCCCN3C2=O)c(C)c1 (stereo not drawn)	-19	1	0.011	-1	-0.024	1.2
Cc1ccc2cc(C#N)c(NCCNC(=O)C3CC3)nc2c1C	64*	0.5	-0.52	49	·	0.4
CCCn1c2c(c(O)c(C(=O)Nc3ccc(C)cn3)c1=O)CCCC2	·	·	-1.3	·	·	·
COc1ccccc1-n1cnnc1SCC(=O)N1CCN(S(=O)(=O)c2ccccc2)CC1	3	0.4	·	60*	1.1	1
COC(=O)c1cc(C#N)c(Oc2ccccc2)nc1C	·	·	·	·	0.014	·
CC(=O)NCc1cccc(CNC(C)=O)n1	-8	1	0.51	1	-0.011	1.1
C/C(N)=C(/C#N)C(=O)CSc1nc2ccccc2[nH]1	11	0.3	·	71*	-0.053	0.9
O=C(COc1ccc(S(=O)(=O)N2CCCCC2)cc1)N1CCCCCC1	2	1.1	0.65	-6	-0.039	1
CCOc1ccccc1N(CC(=O)Nc1ccccc1C(=O)O)S(C)(=O)=O	97*	1	-1.1	-2	-0.19	0
O=C(CSc1nnc(-c2ccccc2)o1)n1c2c(c3ccccc31)CCCC2	-19	0.8	-0.14	21	0.021	1.2
CCN(CC)c1nc(OCCNC(=O)Nc2ccccc2)nc(N(CC)CC)n1	88*	0.5	·	48	1.6	0.1
Cc1ccc(NC2OC(C(O)CO)C(O)C2O)cc1[N+](=O)[O-] (stereo not drawn)	-8	1.2	·	-17	-1.9	1.1
CCOC(=O)CCn1nc(-c2ccc(Cl)cc2)cc1N	38	0.2	0.21	79*	0.41	0.6
CC(C)CCNC(=O)COC(=O)c1ccc(Br)o1	26	0.5	·	50	-0.75	0.7
